Laboratory results taken from the supplement of paper PMC10849652.
Of roughly 8,800 targets only a part is listed; those with a hit were picked by preference. About 0.5% of all pairs of compound and target were hits.

Tests used:
Test in all cases: log2 fold change, soluble protein after heating vs DMSO (PISA); higher = thermal stabilisation; K562 lysate, 10 uM; active = over 0.2 and 3.5 SD of the protein, either way, in both replicates (recomputed)
[1] = compound: Cc1cn(-c2cc(NC(=O)c3ccc(C)c(Nc4nccc(-c5cccnc5)n4)c3)cc(C(F)(F)F)c2)cn1 [nilotinib]
Procedure, shortened: (§1)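 To prepare the extract, K562 pellets were dounce-homogenised in PBS pH 7.4 with 1 mM MgCl2, giving crude material at 1 mg/mL protein. This was treated with 10 μM compound for 30 min, then heated in aliquots for 3 min over 48°C-58°C before pooling and addition of NP-40 to 0.5% at 4°C. Centrifugation at 21,000xg for 90 min left soluble protein in the supernatant, which TMTpro 16plex LC-MS/MS quantified with equalised channel sums. Results are log-two fold changes in thermal stability compared with solvent controls, from duplicates.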

[2] = compound: Cc1nc(Nc2n[nH]c3c2CN(C(=O)N[C@H](CN(C)C)c2ccccc2)C3(C)C)c2sccc2n1
Procedure, shortened: as §1

[3] = compound: Cc1nc(Nc2ncc(C(=O)Nc3c(C)cccc3Cl)s2)cc(N2CCN(CCO)CC2)n1 [dasatinib]
Procedure, shortened: as §1

[4] = compound: Cc1ncc(-c2ccnc(Nc3ccc(S(C)(=O)=O)cc3)n2)n1C(C)C
Procedure, shortened: as §1

[5] = compound: Cn1cc(-c2ccc3c(c2)CCN3C(=O)Cc2cccc(C(F)(F)F)c2)c2c(N)ncnc21
Procedure, shortened: as §1

[6] = compound: Cn1cc(CNCC2CCN(c3ncc(C(=O)NO)cn3)CC2)c2ccccc21 [quisinostat]
Procedure, shortened: as §1

[7] = compound: Cn1cncc1[C@@](N)(c1ccc(Cl)cc1)c1ccc2c(c1)c(-c1cccc(Cl)c1)cc(=O)n2C [tipifarnib]
Procedure, shortened: as §1

[8] = compound: NC(=O)Nc1cc(-c2cccc(F)c2)sc1C(=O)N[C@H]1CCCNC1
Procedure, shortened: as §1

[9] = compound: NC(=O)c1cnc(N[C@@H]2CCCC[C@@H]2N)nc1Nc1cccc(-n2nccn2)c1
Procedure, shortened: as §1

[10] = compound: NC1(c2ccc(-c3nc4ccn5c(=O)[nH]nc5c4cc3-c3ccccc3)cc2)CCC1
Procedure, shortened: as §1

Measured: log2 fold change

NIPBL (UniProt Q6KC79)
inactive: [1] 0.06 | [2] -0.002 | [3] -0.037 | [4] 0.019 | [5] 0.091 | [6] -0.043 | [7] 0.014 | [8] 0.02 | [9] 0.003 | [10] 0.018

NUDT6 (UniProt P53370)
inactive: [3] -0.013 | [5] 0.032 | [6] 0.021 | [8] -0.03 | [10] -0.058

NUP98 (UniProt P52948)
inactive: [1] -0.041 | [2] -0.017 | [3] -0.053 | [4] -0.008 | [5] 0.031 | [6] -0.049 | [7] -0.12 | [8] 0.055 | [9] -0.002 | [10] 0.003

NUDT5 (UniProt C9JYY9)
inactive: [1] -0.049 | [2] 0.02 | [4] 0.228 | [7] -0.068 | [10] -0.119

NEXN (UniProt Q0ZGT2)
UniProt Q0ZGT2, sequence (Q0ZGT2 whole entry, looked up): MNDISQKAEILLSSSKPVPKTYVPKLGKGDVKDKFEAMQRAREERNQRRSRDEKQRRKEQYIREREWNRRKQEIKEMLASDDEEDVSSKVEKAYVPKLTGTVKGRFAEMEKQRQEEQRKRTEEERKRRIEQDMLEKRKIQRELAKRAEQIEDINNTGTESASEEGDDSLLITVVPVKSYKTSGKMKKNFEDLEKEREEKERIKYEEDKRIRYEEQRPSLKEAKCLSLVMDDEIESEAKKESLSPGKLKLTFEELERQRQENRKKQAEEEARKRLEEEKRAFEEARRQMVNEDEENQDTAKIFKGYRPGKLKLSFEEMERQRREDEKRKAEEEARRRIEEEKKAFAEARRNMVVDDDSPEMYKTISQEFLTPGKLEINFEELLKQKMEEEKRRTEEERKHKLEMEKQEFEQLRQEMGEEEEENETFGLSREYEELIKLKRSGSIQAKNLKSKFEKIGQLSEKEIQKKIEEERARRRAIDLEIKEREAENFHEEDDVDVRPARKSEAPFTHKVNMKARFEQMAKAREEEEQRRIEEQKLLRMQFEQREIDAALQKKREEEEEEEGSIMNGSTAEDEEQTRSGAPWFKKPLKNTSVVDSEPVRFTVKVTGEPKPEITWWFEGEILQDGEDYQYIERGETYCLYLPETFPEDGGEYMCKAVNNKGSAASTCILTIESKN
inactive: [1] -0.022 | [2] -0.011 | [3] 0.043 | [4] -0.051 | [5] 0.027 | [7] -0.043 | [9] -0.149 | [10] -0.002

NFKBIB (UniProt Q15653)
UniProt Q15653, sequence (Q15653 whole entry, looked up): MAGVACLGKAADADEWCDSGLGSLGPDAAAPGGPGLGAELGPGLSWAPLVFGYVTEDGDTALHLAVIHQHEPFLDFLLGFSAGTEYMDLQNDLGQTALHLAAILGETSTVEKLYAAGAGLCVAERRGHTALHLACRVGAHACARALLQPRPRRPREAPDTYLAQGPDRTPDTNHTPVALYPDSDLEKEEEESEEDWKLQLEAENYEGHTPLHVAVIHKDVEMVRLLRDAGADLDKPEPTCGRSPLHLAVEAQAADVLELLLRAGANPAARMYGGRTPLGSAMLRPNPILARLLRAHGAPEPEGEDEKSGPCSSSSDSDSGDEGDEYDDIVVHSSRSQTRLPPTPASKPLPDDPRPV
inactive: [1] -0.004 | [2] -0.015 | [3] -0.042 | [4] 0.052 | [5] 0.043 | [6] -0.062 | [7] 0.059 | [8] 0.025 | [9] 0.004 | [10] -0.08

NDUFS1 isoform 2 (UniProt P28331)
inactive: [1] 0.005 | [2] -0.001 | [3] 0.013 | [4] -0.021 | [5] 0.009 | [6] 0.112 | [7] -0.002 | [8] -0.018 | [9] 0.003 | [10] 0.006

MYH6 (UniProt P13533)
inactive: [6] -0.007 | [8] 0.082 | [9] 0.092 | [10] -0.114

MYO10 (UniProt Q9HD67)
UniProt Q9HD67, sequence (Q9HD67 whole entry, looked up): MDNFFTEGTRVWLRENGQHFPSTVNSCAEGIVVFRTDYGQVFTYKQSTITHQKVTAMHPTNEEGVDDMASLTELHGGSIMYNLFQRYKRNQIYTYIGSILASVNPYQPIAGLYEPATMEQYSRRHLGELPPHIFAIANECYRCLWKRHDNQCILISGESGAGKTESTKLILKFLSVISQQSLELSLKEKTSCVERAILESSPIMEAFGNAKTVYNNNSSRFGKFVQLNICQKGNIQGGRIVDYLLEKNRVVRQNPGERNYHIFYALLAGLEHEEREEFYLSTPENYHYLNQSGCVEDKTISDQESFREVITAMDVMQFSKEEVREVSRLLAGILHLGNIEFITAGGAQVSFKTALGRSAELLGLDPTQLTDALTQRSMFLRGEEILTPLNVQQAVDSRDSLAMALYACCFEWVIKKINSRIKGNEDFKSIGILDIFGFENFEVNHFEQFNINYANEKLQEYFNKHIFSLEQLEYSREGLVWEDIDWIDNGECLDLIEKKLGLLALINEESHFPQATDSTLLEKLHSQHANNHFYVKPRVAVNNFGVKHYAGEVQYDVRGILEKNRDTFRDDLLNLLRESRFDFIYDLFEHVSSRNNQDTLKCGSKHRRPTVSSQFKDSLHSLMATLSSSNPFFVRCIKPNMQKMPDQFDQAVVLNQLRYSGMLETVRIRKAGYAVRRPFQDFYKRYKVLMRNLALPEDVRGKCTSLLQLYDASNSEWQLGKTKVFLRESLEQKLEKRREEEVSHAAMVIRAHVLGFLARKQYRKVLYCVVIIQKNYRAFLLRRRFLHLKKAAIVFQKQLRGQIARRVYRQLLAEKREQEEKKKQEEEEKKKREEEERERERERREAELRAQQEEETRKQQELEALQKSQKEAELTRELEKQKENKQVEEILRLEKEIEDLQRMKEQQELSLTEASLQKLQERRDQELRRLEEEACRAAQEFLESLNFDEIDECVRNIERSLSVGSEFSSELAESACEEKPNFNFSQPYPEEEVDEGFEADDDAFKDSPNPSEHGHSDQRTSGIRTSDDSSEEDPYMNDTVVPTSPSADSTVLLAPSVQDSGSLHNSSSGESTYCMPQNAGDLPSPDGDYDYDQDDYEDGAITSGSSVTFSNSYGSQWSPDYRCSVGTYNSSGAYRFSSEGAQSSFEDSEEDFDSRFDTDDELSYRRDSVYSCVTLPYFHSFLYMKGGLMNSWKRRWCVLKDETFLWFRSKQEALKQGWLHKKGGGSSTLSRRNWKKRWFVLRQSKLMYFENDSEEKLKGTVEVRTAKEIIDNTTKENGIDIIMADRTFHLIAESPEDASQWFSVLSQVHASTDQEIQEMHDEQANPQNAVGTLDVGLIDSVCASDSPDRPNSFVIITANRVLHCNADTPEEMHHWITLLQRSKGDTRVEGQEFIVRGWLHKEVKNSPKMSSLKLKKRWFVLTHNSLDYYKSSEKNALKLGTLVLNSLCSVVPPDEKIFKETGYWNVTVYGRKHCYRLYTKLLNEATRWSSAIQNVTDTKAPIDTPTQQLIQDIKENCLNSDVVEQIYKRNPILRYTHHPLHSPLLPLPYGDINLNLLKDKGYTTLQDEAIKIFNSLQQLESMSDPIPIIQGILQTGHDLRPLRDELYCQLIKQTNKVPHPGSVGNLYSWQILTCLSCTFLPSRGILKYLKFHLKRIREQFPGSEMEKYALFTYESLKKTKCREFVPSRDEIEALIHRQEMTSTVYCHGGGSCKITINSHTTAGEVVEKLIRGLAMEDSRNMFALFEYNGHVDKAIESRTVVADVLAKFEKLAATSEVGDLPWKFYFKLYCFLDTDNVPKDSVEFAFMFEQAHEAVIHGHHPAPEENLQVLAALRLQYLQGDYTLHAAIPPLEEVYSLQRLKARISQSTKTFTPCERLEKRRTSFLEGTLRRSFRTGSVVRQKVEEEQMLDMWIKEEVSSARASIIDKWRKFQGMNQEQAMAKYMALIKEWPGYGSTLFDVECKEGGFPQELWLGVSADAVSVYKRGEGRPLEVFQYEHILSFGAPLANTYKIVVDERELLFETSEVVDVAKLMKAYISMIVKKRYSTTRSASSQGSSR
inactive: [1] -0.019 | [2] -0.021 | [4] 0.126 | [6] 0.074 | [7] -0.063 | [8] -0.051 | [10] -0.161

NUB1 isoform 2 (UniProt Q9Y5A7)
inactive: [6] 0.205 | [8] -0.019

MRPL58 (UniProt Q14197)
inactive: [1] -0.022 | [2] 0.045 | [3] -0.008 | [4] -0.012 | [5] 0.021 | [6] 0.017 | [7] 0.003 | [8] 0.055 | [9] 0.025 | [10] -0.032

NAA16 (UniProt Q6N069)
inactive: [1] 0.068 | [2] -0.139 | [3] -0.042 | [4] 0.039 | [5] 0.071 | [7] -0.015 | [9] 0.08

MYLK (UniProt Q15746)
inactive: [1] 0.138 | [2] -0.197 | [4] -0.108 | [6] 0.048 | [7] -0.035 | [8] -0.175 | [9] 0.079

MTHFD1 (UniProt V9GZ32)
inactive: [1] -0.43 | [2] -0.802 | [4] -0.041 | [7] 0.188 | [9] -0.185

NIT2 (UniProt Q9NQR4)
UniProt Q9NQR4, sequence (Q9NQR4 whole entry, looked up): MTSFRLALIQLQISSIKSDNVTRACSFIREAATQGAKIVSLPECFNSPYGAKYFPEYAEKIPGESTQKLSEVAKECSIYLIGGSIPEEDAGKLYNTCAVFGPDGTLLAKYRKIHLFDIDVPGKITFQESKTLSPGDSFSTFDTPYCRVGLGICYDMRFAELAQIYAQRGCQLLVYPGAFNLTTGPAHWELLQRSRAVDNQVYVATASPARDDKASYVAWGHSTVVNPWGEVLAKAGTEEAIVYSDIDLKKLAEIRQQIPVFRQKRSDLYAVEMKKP
inactive: [1] -0.011 | [2] 0.001 | [3] -0.03 | [4] -0.021 | [5] -0.027 | [6] 0.004 | [7] 0.019 | [8] 0.021 | [9] -0.016 | [10] -0.023

OSGEP (UniProt Q9NPF4)
inactive: [1] -0.005 | [2] 0.008 | [3] 0.002 | [4] 0.018 | [5] 0.025 | [6] -0.006 | [7] 0.026 | [8] -0.012 | [9] -0.027 | [10] 0.03

NUMB isoform 2 (UniProt P49757)
UniProt P49757, sequence (P49757 whole entry, looked up): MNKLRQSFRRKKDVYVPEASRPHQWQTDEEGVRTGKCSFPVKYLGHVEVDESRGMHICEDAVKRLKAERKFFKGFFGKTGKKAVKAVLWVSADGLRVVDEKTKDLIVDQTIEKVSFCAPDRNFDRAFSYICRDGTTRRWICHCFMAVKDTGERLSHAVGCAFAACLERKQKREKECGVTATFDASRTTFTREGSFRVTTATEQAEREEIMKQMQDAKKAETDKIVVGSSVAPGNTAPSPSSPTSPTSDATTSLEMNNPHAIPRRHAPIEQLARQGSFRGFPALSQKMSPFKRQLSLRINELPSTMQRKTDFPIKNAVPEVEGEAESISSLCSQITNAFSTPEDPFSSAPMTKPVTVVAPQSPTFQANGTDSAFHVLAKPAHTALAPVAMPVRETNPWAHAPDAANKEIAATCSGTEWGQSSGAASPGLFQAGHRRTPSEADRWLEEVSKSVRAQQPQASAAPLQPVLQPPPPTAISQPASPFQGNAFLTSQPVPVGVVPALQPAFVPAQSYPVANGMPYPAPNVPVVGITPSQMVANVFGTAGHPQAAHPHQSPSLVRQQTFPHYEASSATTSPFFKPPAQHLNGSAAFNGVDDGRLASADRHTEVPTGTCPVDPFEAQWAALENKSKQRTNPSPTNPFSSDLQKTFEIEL
inactive: [1] -0.293 | [2] -0.07 | [3] 0.227 | [4] 0.225 | [5] -0.127 | [7] -0.068

NFAT5 isoform 4 (UniProt O94916)
inactive: [6] 0.014 | [8] 0.012

P2RY1 (UniProt P47900)
inactive: [3] 0.012 | [5] -0.027 | [9] -0.182 | [10] 0.004

PARG (UniProt Q86W56)
UniProt Q86W56, sequence (Q86W56 whole entry, looked up): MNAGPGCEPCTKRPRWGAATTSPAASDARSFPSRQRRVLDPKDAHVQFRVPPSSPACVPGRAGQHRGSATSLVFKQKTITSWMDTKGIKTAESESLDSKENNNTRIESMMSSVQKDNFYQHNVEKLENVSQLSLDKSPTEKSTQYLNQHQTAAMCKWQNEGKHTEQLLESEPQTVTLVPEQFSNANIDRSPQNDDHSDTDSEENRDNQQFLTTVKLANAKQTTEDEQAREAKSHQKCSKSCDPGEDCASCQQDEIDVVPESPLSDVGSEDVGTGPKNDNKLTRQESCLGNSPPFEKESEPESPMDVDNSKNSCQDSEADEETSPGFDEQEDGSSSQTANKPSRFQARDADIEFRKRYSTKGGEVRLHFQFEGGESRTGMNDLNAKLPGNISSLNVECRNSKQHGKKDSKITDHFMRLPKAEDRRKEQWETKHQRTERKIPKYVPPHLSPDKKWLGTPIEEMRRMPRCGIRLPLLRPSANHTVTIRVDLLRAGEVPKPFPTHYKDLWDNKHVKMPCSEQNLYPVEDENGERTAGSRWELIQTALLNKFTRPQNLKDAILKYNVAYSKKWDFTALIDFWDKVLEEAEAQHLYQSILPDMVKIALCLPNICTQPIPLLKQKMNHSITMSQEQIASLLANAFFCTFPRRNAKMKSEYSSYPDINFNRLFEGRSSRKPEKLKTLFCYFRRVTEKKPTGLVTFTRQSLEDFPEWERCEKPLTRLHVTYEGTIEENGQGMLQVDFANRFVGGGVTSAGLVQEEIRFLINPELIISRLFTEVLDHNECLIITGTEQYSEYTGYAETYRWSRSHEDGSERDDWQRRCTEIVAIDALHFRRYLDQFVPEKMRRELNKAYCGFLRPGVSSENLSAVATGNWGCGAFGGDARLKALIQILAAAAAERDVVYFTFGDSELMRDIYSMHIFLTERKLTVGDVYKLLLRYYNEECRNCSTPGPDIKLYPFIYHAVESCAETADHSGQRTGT
inactive: [1] 0.006 | [2] 0.017 | [3] -0.033 | [4] 0.007 | [5] -0.004 | [6] -0.081 | [7] -0.007 | [8] 0.097 | [9] 0.006 | [10] 0.006

PAGE4 (UniProt O60829)
inactive: [3] -0.086 | [5] -0.035 | [6] -0.097 | [8] 0.036 | [9] 0.04 | [10] 0.004
